JMJD2A Tudor = blocks the human JMJD2A Tudor domain | O75164 | AlphaScreen JMJD2A-Tudor / H3K4me3 peptide binding | Potency, µM (highest dose often 114 µM), without a hit: at the highest dose activity change, negative = inhibition, hits mostly inhibitors | 390,000 compounds, 4.4% hits | AID 504339; note: % is set by controls: 0 for no effect and ±100 for the full control effect; nearly all actives have a fitted effect of over 50% in size
BAZ2B inh = inhibitors of human BAZ2B bromodomain; AlphaScreen BAZ2B-H3K14Ac peptide displacement; Potency, µM (top dose mostly 114 µM), for the others: top-dose activity change, negative = inhibition, usual class: inhibitors; 360,000 compounds, 4.4% hits; AID 504333; note: % is set by controls: 0 for no effect and ±100 for the full control effect; nearly all actives have a fitted effect of over 60% in size
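Multi-concentration screen (max 110 uM) measuring displacement of acetylated histone H3 peptide from BAZ2B by AlphaScreen, using 50 nM protein, 50 nM peptide and 10 ug/mL streptavidin donor plus Ni-chelate acceptor beads.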
Sfp inh = inhibitors of Bacillus subtilis Sfp phosphopantetheinyl transferase; Biochemical Sfp PPTase activity, qHTS; Q9F4F7; Potency, µM, for inactives: largest response in the series, negative = inhibition, hits mostly inhibitors; 310,000 compounds, 3.5% hits; AID 1490;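 note: the enzyme is Sfp with the accession as filed and its product quenches rhodamine fluorescence; 0% = enzyme reaction without inhibitor and -100% = no enzyme wells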
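Buffer: 50 mM Hepes-Na pH 7.6, 10 mM MgCl2, 0.01% Nonidet P-40, 0.01% BSA. Enzyme 15 nM, pre-exposed to compound 15 min; substrates then added and fluorescence change tracked over 30 min.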
12-LOX inh = inhibitors of human 12S-lipoxygenase ALOX12 | 580,000 compounds, 1.1% hits | P18054 | Potency, µM (titrated, usually from 108 µM), without a hit: top-dose activity change, negative = inhibition, most hits filed as inhibitors | purified 12hLO, xylenol orange hydroperoxide absorbance; note: % is set by controls: 0 for no effect and ±100 for the full control effect
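Purified human 12hLO (150 nM final) in 25 mM Hepes, 0.01% Triton X-100, pH 7.0 was preincubated 15 min at room temperature with compound. Then 40 uM arachidonic acid was added, 30 min. Hydroperoxide was read by Fe-XO absorbance ratio 573/405 nm.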
HP1b binding inh = blocks HP1-beta chromodomain binding to methylated histone tails | AlphaScreen HP1-beta / biotin-H3K9me3 peptide binding | Potency, µM (doses to about 114 µM), for inactives: at the top dose activity change, negative = inhibition, usual class: inhibitors | 390,000 compounds, 0.56% hits | AID 540317; note: nearly all actives have a fitted effect of over 70% in size
Target sequence (P83916 whole entry, looked up): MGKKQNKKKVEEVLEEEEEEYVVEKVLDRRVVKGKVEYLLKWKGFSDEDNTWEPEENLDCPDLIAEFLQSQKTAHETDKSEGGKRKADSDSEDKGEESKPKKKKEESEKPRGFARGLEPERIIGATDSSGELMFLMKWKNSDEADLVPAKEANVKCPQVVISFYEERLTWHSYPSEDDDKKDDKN
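AlphaScreen: HP1-beta (50 nM) preformed 30 min with biotin-H3(1-18)K9me3 peptide (50 nM) in PBS pH 7.4, 0.01% Tween-20. Compound added for 30 min at RT, then streptavidin donor/nickel chelate acceptor beads (10 ug/mL) for 30 min.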
G9a block = inhibitors of human histone lysine methyltransferase G9a; 350,000 compounds, 8.8% hits; Q96KQ7; G9a H3K9 monomethylation, AlphaScreen, 2 h; Potency, µM (top dose mostly 102 µM), for the others: top-dose activity, negative = inhibition, most hits filed as inhibitors; note: % is set by controls: 0 for no effect and ±100 for the full control effect; nearly all actives have a fitted effect of over 75% in size
Target sequence (Q96KQ7 913-1193 limits assumed): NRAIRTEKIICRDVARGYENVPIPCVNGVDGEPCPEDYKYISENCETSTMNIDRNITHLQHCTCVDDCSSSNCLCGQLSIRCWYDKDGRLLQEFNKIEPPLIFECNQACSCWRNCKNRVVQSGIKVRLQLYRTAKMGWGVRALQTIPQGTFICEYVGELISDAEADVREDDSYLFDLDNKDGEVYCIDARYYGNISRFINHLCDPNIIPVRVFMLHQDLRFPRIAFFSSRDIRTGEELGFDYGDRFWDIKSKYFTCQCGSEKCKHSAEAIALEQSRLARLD
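Enzyme 20 nM + cpd, 15 min RT; add b-H3K9 pep 500 nM / SAM 20 uM; 2 h RT; anti-H3K9me1 Ab 0.5 ug/mL + SA donor / anti-rabbit acceptor beads 20 ug/mL each, 10 min; AlphaScreen read.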
The depositor's hits bear a star; ? = inconclusive; . = no result shown; [ ] = remark or other dose. A selection: hits, their analogues and other compounds. The true share with any hit is near 8.7%. Calls come from the whole dose curve; as a rule, active = well fitted curve in the direction sought with a large enough effect; inconclusive = small, poorly fitted or top-dose-only effect, or another doubt; inactive = no such curve, though single readings can be large; an effect the other way counts as inactive or inconclusive. Potency is the fitted concentration of half-maximal effect.

SMILES | JMJD2A Tudor | BAZ2B inh | Sfp inh | 12-LOX inh | HP1b binding inh | G9a block
COc1ccc(S(=O)(=O)N2CCN(c3ccccn3)CC2)c(OC)c1 | -7% | -24% | 12% | 10% | 17% | 7%
COn1c(SC(C)C)nc2ccccc2c1=O | 11% | 7% | -9% | -20% | 15% | 1%[12.7 µM]
C=CCn1c(NC(=O)c2ccccc2Cl)c(C#N)c2nc3ccccc3nc21 | -23% | 10% | 79µM* | -11% | 40% | 12%[59 µM]
COc1cc2c(cc1OC)C(c1ccccc1O)N(C1CC(=O)N(c3ccccc3)C1=O)CC2 (centres undefined) | -10% | -29% | ? | 0% | 16% | 8.9µM*
C=CCn1c(=O)c2c(nc(-n3nc(CC)cc3CC)n2C)n(C)c1=O | . | . | . | 35% | . | .
COc1ccccc1CN1CCCC(c2[nH]ccc2C(N)=O)C1 (centres undefined) | . | . | . | 10% | . | .
Cc1noc(C)c1CC(=O)NCCc1noc(-c2ccncc2)n1 | . | . | . | 19% | . | .
Cn1ncc(CN2CCCC23CCN(c2ccc(C(F)(F)F)cn2)CC3)c1C1CC1 | . | . | . | 53% | . | .
COc1cccc(C2=NOC(C(=O)Nc3ccc4c(c3)OCO4)C2)c1OC (centres undefined) | -12% | -8% | 0% | 10% | 0% | 45µM*
CC(=O)Nc1cccc2ncccc12 | -19% | -2% | 22% | -4% | 14% | 11%[59 µM]
CC(NC(=S)NNC(=O)c1ccco1)c1ccccc1 (centres undefined) | . | . | . | 14% | . | .
CCC(CC)NC(=O)COC(=O)c1cc(C)ccc1C | . | . | . | 30% | . | .
O=C(Cc1csc(NC(=O)Nc2ccc(Cl)cc2)n1)NCc1ccccn1 | -21% | -8% | . | ? | 19% | 45µM*
COc1cccc(/C(O)=C2\C(=O)C(=O)N(c3ccccn3)C2c2cccc(Br)c2)c1 (centres undefined) | . | . | . | 35µM* | . | .
Cc1oc(C(=O)O)cc1CSCc1ccoc1C(=O)O | ? | ? | -4% | 19% | 13% | 45µM*
CC(NC1CCCC1)C(=O)Nc1ccccc1-c1ccccc1 (centres undefined) | 2µM* | 79µM* | -16% | 0% | ? | ?
c1ccc(-c2nc(-c3cccnc3)n[nH]2)cc1 | . | -1% | 14% | 26% | . | 21%[59 µM]
Cc1ccc(-c2cc(C(=O)Nc3ccc(S(=O)(=O)Nc4onc(C)c4C)cc3)c3ccccc3n2)cc1 | ? | 50µM* | 21% | 35µM* | ? | 45µM*
COc1cccc(CNC(=O)[C@@H]2C[C@@H](O)CN2C2CCN(C(=O)c3ccnn3C)CC2)c1 | . | . | . | 41% | . | .
O=C(c1ccccc1)N1CCC2(CC1)SCC(=O)N2c1ccccc1 | . | . | . | 74% | . | .
CCC(C)NC(=O)C1COC2(CCC(C)CC2)N1C(=O)c1cccc(C)c1 (centres undefined) | . | . | . | 86% | . | .
CCS(=O)(=O)C1=NSC2=NC(=O)/C(=C\c3ccc(OC(=O)c4ccco4)c(OC)c3)C(=N)N21 | -35% | -39% | -4% | ? | 2% | ?
Fc1ccc(-n2c(=S)[nH]c3cccnc32)cc1 | 16µM* | 5% | 28µM* | ? | 71µM* | .
Cc1c(NC(=O)/C(C#N)=C/c2ccc(-c3cc(Cl)ccc3Cl)o2)c(=O)n(-c2ccccc2)n1C | ? | ? | -8% | 10% | 22% | ?
CCCn1nc(C(=O)NC(C)c2ccc(S(N)(=O)=O)cc2)c2ccccc2c1=O (centres undefined) | . | . | . | 14% | . | .
SMILES | JMJD2A Tudor | BAZ2B inh | Sfp inh | 12-LOX inh | HP1b binding inh | G9a block
COC(=O)c1ccc(OC(=O)CS(=O)c2ccccc2[N+](=O)[O-])cc1 (centres undefined) | -3% | -10% | -11% | ? | 32% | .
NC(=O)C1CCN(c2nc(-c3cccc(N)c3)cs2)CC1 | -18% | ? | . | -4% | 19% | ?
CC(=O)c1cc(Cl)ccc1OCC(=O)Nc1cccc(S(=O)(=O)N2CCCC2)c1 | 1% | 21% | . | 17% | 32% | 7.1µM*
COc1ccc(N2CCN(c3c(S(=O)(=O)c4ccccc4)cnc4ccc(OC)cc34)CC2)cc1 | ? | ? | 12% | -2% | ? | 8.9µM*
CCOc1ccc(C(=O)Nc2cccc3cccnc23)cc1Cl | . | . | . | -9% | . | .
Cc1ccc(CNc2ccc(N3CCOCC3)cc2)cc1 | 45µM* | 32µM* | -21% | ? | ? | 28µM*
O=C1c2oc3ccccc3c(=O)c2C(c2cccs2)N1CCCN1CCOCC1 (centres undefined) | -22% | ? | ? | 12% | 31% | 40µM*
Cc1ccccc1C(=O)NC(C(=O)N1CCCC1)C1CCN(C(=O)c2ccc3c(c2)OCO3)CC1 (centres undefined) | . | . | . | 27% | . | .
CNc1ccc(Br)cc(C(=O)/C=C/c2ccc(Cl)cc2Cl)c1=O | 56µM* | ? | 14µM* | 13µM* | ? | 35µM*
CCOC(=O)C(C)Sc1ccc2nnc(-c3ccc(F)cc3)n2n1 (centres undefined) | -6% | 0% | ? | ? | 40% | 7.9µM*
O=[N+]([O-])c1ccc(CN2CCN(c3ccc4ccccc4n3)CC2)cc1 | -22% | ? | -14% | 50µM* | 22% | -40%
COc1ccc(CC(=O)N2CC3(Cc4ccccc4N(C(C)=O)C3)C2)cc1 | . | . | . | 45% | . | .
CNc1nc(-c2ccoc2)nc2ccccc12 | . | . | 9% | 35µM* | . | 3%[0.501 µM]
Cc1cccc(OCCOCCN2CCOCC2)c1C | -6% | -2% | 15% | 14% | 8% | 7%[12.7 µM]
CC(NC(=O)C1CCN(S(=O)(=O)c2ccc3nc4c(c(C(=O)O)c3c2)CCCC4)CC1)c1ccccc1 (centres undefined) | -9% | -28% | 11% | ? | 20% | 40µM*
O=C(CSc1nc2ccccc2c(=O)n1Cc1ccco1)NCc1ccco1 | 56µM* | ? | ? | ? | -12% | ?
COC(=O)C(C)(C)NC(=O)c1cccc(CS(C)(=O)=O)c1 | . | . | . | -16% | . | .
COc1ccc(Cl)cc1-c1nc(-c2nnn3c2COC(c2ccc(C)cc2)C3)no1 (centres undefined) | . | . | . | 25% | . | .
Cc1oc(-c2cccc(Oc3ccccc3)c2)nc1CN(C)CCCO | . | . | . | 71% | . | .
NC(N)=NS(=O)(=O)c1ccc(NC(=S)NC(=O)c2sc3ccccc3c2Cl)cc1 | -23% | -32% | 56µM* | -13% | -9% | ?
Cn1cccc1/C=C1\CC(C(C)(C)C)C/C(=C\c2cccn2C)C1=O (centres undefined) | 40µM* | 28µM* | -27% | ? | ? | ?
CCOc1ccc(CN(Cc2cccc(Oc3ncccn3)c2)C2CC2)cc1 | . | . | . | 70% | . | .
O=C(NNc1cccc(Cl)n1)c1ccccc1CC[N+](=O)[O-] | 22µM* | 2% | 21% | 0% | -14% | -1%
CCCOc1cc(N(CC)CC)ccc1/C=C(/C#N)c1nc2ccc(C)cc2[nH]1 | -29% | ? | ? | ? | 1% | 20µM*
C=C(C)CC(Nc1ccc(OC)cc1)c1ccco1 (centres undefined) | 3% | 50µM* | 14% | -3% | 38% | ?
CCOc1cc(=O)n2c(c1C(=O)Nc1ccccc1)CCCCC2 | . | . | . | 5% | . | .
O=C([C@@H]1C[C@H](F)CN1C(=O)c1ccc(F)cc1)N1CCOCC1 | . | . | . | 18% | . | .
